Source: PubChem BioAssay (National Center for Advancing Translational Sciences (NCATS))
Shown are actives, neighbours in structure and some others; about 3.3% of the full set was active somewhere.
Vaccinia mCherry = inhibitors of vaccinia virus infection (mCherry reporter signal); Vaccinia virus mCherry reporter infection, fluorescence; Potency, µM (doses to about 36.5 µM), inactives show top-dose activity change, negative = inhibition, actives largely listed as inhibitors; 310,000 compounds, 0.63% hits; calls by dose curve; tested in A549 cells; further: nearly all actives have a fitted effect of over 35% in size
HCV inh = blocks hepatitis C virus; Potency, µM (titrated, usually from 41.8 µM), for the others: at the highest dose activity change, negative = inhibition, usual class: inhibitors; 340,000 compounds, 3.4% hits; AID 651820; Huh7.5.1 HCVcc-Cre infection, luciferase reporter, 44 h; active means well fitted inhibition curve with a large enough effect; inconclusive means small, poorly fitted or top-dose-only effect, or another doubt; inactive means no such curve, though single readings can be large or run the other way
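After 44 h co-culture of compound, cells and HCVcc-Cre (~0.5 moi), substrate is added for 15 min at room temperature and luciferase measured over 15 sec. Cells were seeded at 1,000/well and pre-cultured 4 h.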
VACV Venus inh = vaccinia inhibition (Venus reporter); Vaccinia virus Venus reporter expression, fluorescence; Potency, µM (series often up to 36.5 µM), for the others: top-dose activity change, negative = inhibition, most hits filed as inhibitors; 330,000 compounds, 0.46% hits; AID 720580; calls by dose curve; tested in A549 cells; further: nearly all actives have a fitted effect of over 30% in size
An asterisk follows results filed as active; i = inactive; ? = inconclusive; . = no result given; [ ] = remark or other dose. On the % scale 0 is the no-effect control and ±100 the full control effect; potency means the concentration at half of the fitted maximal effect.

SMILES	Vaccinia mCherry	HCV inh	VACV Venus inh
O=C(C[C@H]1CC[C@@H]2[C@H](COC[C@H](O)CN2Cc2cccc(F)c2)O1)NCc1cccc(F)c1	i	.	-16%
Cc1c(C(=O)NCCC2CCCN2C)cnn1-c1nccc(-c2ccccc2F)n1 (stereo not drawn)	-7%	.	5%
CC(C)Cn1c(N)c(C(=O)COC(=O)c2ccccc2F)c(=O)n(C)c1=O	-14%	11µM*	-3%
Cc1noc(C)c1S(=O)(=O)N1CCN(c2ccc([N+](=O)[O-])cc2)CC1	.	-5%	.
CC1O[C@@H](O[C@@H]2C(O)C[C@H](O[C@@H]3C(O)C[C@@H](OC4CC[C@@]5(C)C6CC(O)[C@@]7(C)C(C8=CC(=O)OC8)CC[C@@]7(O)C6CC[C@@H]5C4)OC3C)OC2C)CC(O)[C@H]1O (stereo partly drawn)	1µM*	.	1µM*
COc1ccccc1-c1ccnc(-n2ncc(C(=O)NC(C)(C)CO)c2C2CC2)n1	-3%	.	-16%
CC1(c2nc3ccccc3cc2C#N)OCCO1	i	.	-15%
CC(C)N(CCO)Cc1nc(N2CCOCC2)c2cc(Cl)ccc2n1	-8%	.	0%
C/C=C/c1ccc(OCC(=O)Nc2cc(S(=O)(=O)N3CCOCC3)ccc2N2CCCC2)c(OC)c1	-19%	10µM*	-28%
COc1ccccc1OCCNc1cc(N2CCCCC2)ccc1[N+](=O)[O-]	-27%	?	-23%
O=C(C[n+]1cc(-c2ccc(Cl)cc2)n2c1CCC2)Nc1nc(-c2ccc(F)cc2)cs1	.	10µM*	.
Cc1ccccc1NC(=O)Nc1ccc2c(c1)CCC2	.	-16%	.
CCOc1ccc(Cn2ccnc2)cc1[N+](=O)[O-]	i	3%	-5%
COc1cc(NC(=O)C2=C(N3CCOCC3)/C(=C\c3ccc(N(C)C)cc3)CCC2)cc(OC)c1OC	?	6.3µM*	?
CCC(CC)C(=O)Nc1c(C(=O)N2CCN(c3ccccc3F)CC2)oc2ccccc12	-17%	.	-9%
COc1ccccc1Cn1cc(C(=O)c2ccc(C)cc2)c(=O)c2cc(C)ccc21	-24%	.	-10%
O=C(NCCCNc1ccnc2cc(Cl)ccc12)c1ccccc1F	.	10µM*	.
Cc1ccc(CSCCC(=O)N2CCN(c3ccc(F)cc3)CC2)cc1	-16%	.	-10%
COc1ccc(NC(=O)Cn2c(=O)n(CCCCCC(=O)NCc3ccc4c(c3)OCO4)c(=O)c3sccc32)cc1Cl	-14%	.	-15%
CCOC(=O)C1CCN(C(=O)COC(=O)CSc2ccccc2C)CC1	i	12%	0%
Cc1cccc(N2CCN(C(=O)C3CCN(S(=O)(=O)c4c(C)noc4/C=C/c4ccccc4F)CC3)CC2)c1C	-5%[7.34 µM]	.	-8%[7.34 µM]
COc1ccc(C2(Nc3cccc(C(=O)O)c3C)C(=O)c3ccccc3C2=O)cc1	i	.	-5%
Cn1c(N)c(C(=O)COC(=O)COc2ccc(Br)cc2)c(=O)n(C)c1=O	-22%	2%	-6%
CCNS(=O)(=O)c1ccc(NC(=O)c2ccccc2OCC)cc1	-15%	5.6µM*	-10%
CCC1CCCCN1CCCNC(=O)Cn1cnc2sc(C)c(S(=O)(=O)N3CC(C)CC(C)C3)c2c1=O (stereo not drawn)	?	?	-12%
SMILES	Vaccinia mCherry	HCV inh	VACV Venus inh
COc1ccc(OCCn2c(=N)n(CCO)c3ccccc32)cc1	-20%	-14%	-8%
COc1ccc2c(c1)c1nnc(SCC(=O)N3C(C)CCCC3C)nc1n2C (stereo not drawn)	.	8.9µM*	.
COc1ccc(CCNCc2ccccc2F)cc1OC	.	15%	-8%
Cc1cccc(OCC(=O)OCC(=O)N2CCCc3ccccc32)c1C	.	7%	.
C1=C(CCNc2ncnc3c2[nH]c2ccccc23)CCCC1	?	1.1µM*	?
COc1ccccc1CNc1ncnc2sccc12	i	?	-6%
Cc1cccc2sc(N(Cc3cccnc3)C(=O)C3CCCCC3)nc12	i	.	-3%
COc1cc2c(cc1NC(=O)C(C)NCc1ccccc1)oc1ccccc12 (stereo not drawn)	-16%	?	-24%
C=CC[C@H](CC(=O)NCCO)C(=O)N[C@@H](COC(=O)[C@H](CC=C)CC(=O)OC(C)(C)C)Cc1c[nH]c2ccccc12	i	12%	-11%
CCN(CC)CCNC(=O)c1cc2c(=O)n(CC)c3ccccc3c2s1	3%	?	-23%
CCN(CC)c1ccc(CNc2nc3ccccc3n2CCN2CCCCC2)cc1	?	11µM*	?
COc1ccc(C(=O)NNC(=O)c2ccc3ccccc3n2)cc1	11µM*	?	?
c1ccc(CCNc2ncnc3ccccc23)cc1	.	1.1µM*	.
CCOc1cc(/C=C/C(=O)OCC(=O)NC2CCS(=O)(=O)C2)ccc1OCc1ccccc1 (stereo not drawn)	8%	13µM*	-8%
O=C(Nc1ccc(C(=O)N2CCOCC2)cc1)c1cc(-c2cccnc2)nc2ccc(Cl)cc12	-6%	7.9µM*	-14%
COCCNc1nc(NCc2cccc(Cl)c2)c2cnn(C)c2n1	-29%	.	-18%
Cc1c(C(=O)N2CCCCC2)sc2ncnc(NCCN(C)C)c12	-6%	.	0%
CC1CCCCN1c1nc(-c2ccncc2)nc2ccccc12 (stereo not drawn)	-5%	10µM*	-18%
CN(CC1CCCO1)S(=O)(=O)c1ccc(C(=O)Nc2ccccc2F)cc1 (stereo not drawn)	-12%	17%	-16%
COc1cc2ccccc2cc1C(=O)Nc1nccs1	17%	11µM*	-7%
COc1ccc(Cl)cc1NC(=O)c1c(NCc2ccc(C)o2)sc2c1CCC(C)C2 (stereo not drawn)	-13%	.	-17%
Cc1ccc(C(=O)Nc2ccc(Br)c(C(F)(F)F)c2)cc1	.	11µM*	.
CN1CCN(c2nc(C#N)cc(-c3ccccc3)n2)CC1	.	10µM*	-24%
CC(NC(=O)c1ccc2nc(CCc3ccccc3)oc2c1)c1ccccc1 (stereo not drawn)	-7%	.	-8%
COCC1CCCN(Cc2ccc3c(c2)CN(C(=O)c2cccnc2OC)CCO3)C1 (stereo not drawn)	-10%	.	?
SMILES	Vaccinia mCherry	HCV inh	VACV Venus inh
O=C(NC(=O)c1cccc(F)c1)OC[C@@H]1CCCN2CCCC[C@H]12	-13%	19%	-10%
CCN(CC)CCCNc1nc(-c2ccccc2)nc2ccccc12	i	10µM*	?
O=C(Nc1ccccc1)c1ccc(CN2CCc3ccccc3C2)cc1	i	?	-6%
NC(=O)c1cccc(-c2ccnc3c2CC(C(=O)NCc2cccc(Cl)c2)O3)c1 (stereo not drawn)	-7%	.	-24%
Cc1cc(C(=O)NNC(=O)CCCOc2ccccc2)c(C)o1	-14%	2%	4%
Cc1cc(F)ccc1S(=O)(=O)Nc1ccc(O)c(Sc2ncn[nH]2)c1	-27%	22%	-3%
CSc1nc2nccc(-c3ccc(-c4ccccc4)cc3)n2n1	.	-14%	-18%
COc1nnc(-c2ccc(C)cc2)c2ccccc12	-16%	-7%	-5%
COc1ccccc1Nc1ncc(C(=O)N2CCC(C(N)=O)CC2)c2ccccc12	.	-5%	.
CCOC(=O)C1CCCN(S(=O)(=O)c2ccc(-c3cc(C)no3)s2)C1 (stereo not drawn)	-18%	?	-11%
C/C(=N\NC(=O)c1c[nH]c2ccccc12)c1ccccn1	10µM*	?	?
COc1ccc(CC(=O)Nc2ccc(S(=O)(=O)N(C)C3CCN(C)CC3)cc2)cc1	.	0%	.
COc1cccc(CN2C(=NC(=O)CCC3CCCC3)SC3CS(=O)(=O)CC32)c1 (stereo not drawn)	.	-3%	.
